# Compounds with a hit are over-represented: about 3% of the library has one in this group of screens.
# KDM5B inh: blocks human KDM5B histone demethylase activity; Q9UGL1; KDM5B demethylase, FDH-coupled NADH fluorescence (FDH is formaldehyde dehydrogenase); Potency, µM (highest dose often 57.7 µM), actives largely listed as inhibitors; actives 2.6% (n = 220,000); AID 1347165; further: potency means the concentration at half of the fitted maximal effect; 0% is about no effect; nearly all actives have a fitted effect of over 70% in size
#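 qHTS format, multiple compound concentrations. Buffer 50 mM HEPES pH 7.5/0.01% Tween-20; 200 nM KDM5BΔAP final; 10 min compound preincubation; substrate-mix levels 12.5 µM peptide, 25 µM α-KG, 0.25 mM NAD⁺; 30 min RT; ΔRFU.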
# HEK293 viab: cell viability loss counter-screen. Potency, µM (doses to about 57.1 µM), for the others: top-dose activity change, negative = cytotoxicity, usual class: cytotoxic. actives 0.12% (n = 150,000). AID 1671193. HEK-293-SNCA-luc viability, GF-AFC fluorescence, 24 h;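 further: potency means the concentration at half of the fitted maximal effect; 0% = DMSO-treated cells and -100% = medium-only wells without cells; nearly all actives have a fitted effect of over 30% in size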
#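 Cytotoxicity counterscreen: after 24 h compound treatment of genome-edited SNCA-luciferase HEK-293 cells, live-cell protease substrate GF-AFC read by fluorescence after 30 min; activity scaled between DMSO (0%) and medium-only (-100%), curves Hill-fitted.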
# IP6K1 inhibitor: blocks human inositol hexakisphosphate kinase 1; Q92551; IP6K1 kinase, ADP-Glo luminescence, 2 h; stronger effect = lower value; activity change, % (series mostly up to about 58 µM); AID 1645851; actives 0.81% (n = 140,000); in the data active means activity change below about -25%; further: on the % scale 0 is the no-effect control and ±100 the full control effect
# Target sequence (Q92551 whole entry, looked up): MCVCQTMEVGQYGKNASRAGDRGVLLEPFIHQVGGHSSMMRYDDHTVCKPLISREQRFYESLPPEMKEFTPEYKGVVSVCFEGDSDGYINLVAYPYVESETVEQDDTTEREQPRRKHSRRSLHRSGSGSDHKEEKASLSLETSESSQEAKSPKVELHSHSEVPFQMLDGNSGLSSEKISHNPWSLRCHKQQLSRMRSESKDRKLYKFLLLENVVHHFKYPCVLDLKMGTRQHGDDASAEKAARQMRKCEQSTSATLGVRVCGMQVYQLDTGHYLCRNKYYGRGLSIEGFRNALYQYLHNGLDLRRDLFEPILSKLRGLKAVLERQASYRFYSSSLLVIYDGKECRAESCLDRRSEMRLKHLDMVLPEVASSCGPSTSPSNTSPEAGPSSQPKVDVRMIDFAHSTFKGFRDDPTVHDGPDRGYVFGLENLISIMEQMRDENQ
#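 ADP-Glo luminescence measures ADP made by human IP6K1 during a 2 h RT reaction with ATP/IP6 (mix at 1.3 mM/130 uM); top library doses 57.5 and 19.1 uM final.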
# SNCA expr inhib: SNCA gene expression inhibition; HEK-293 SNCA-luciferase knock-in, luminescence, 24 h; Potency, µM (series often up to 57.2 µM), inactives show at the top dose activity change, negative = inhibition, usual class: inhibitors; actives 0.17% (n = 140,000); AID 1671194;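 further: potency means the concentration at half of the fitted maximal effect; plate controls were DMSO cells for no effect and cell-free wells for full effect; nearly all actives have a fitted effect of over 45% in size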
# Active calls of the source: *; i = inactive; ? = inconclusive; . = not tested or not shown; ! = a repeat was not active; [ ] = dose if it differs, or a comment. Unless noted, the call rests on the fitted dose curve; in most records, active means well fitted curve in the direction sought with a large enough effect; inconclusive means small, poorly fitted or top-dose-only effect, or another doubt; inactive means no such curve, though single readings can be large; an effect the other way counts as inactive or inconclusive.
SMILES,KDM5B inh,HEK293 viab,IP6K1 inhibitor,SNCA expr inhib
O=C(c1nc(-c2cccc(C(F)(F)F)c2)c2cnccn12)N1CCN(c2ncccn2)CC1,28µM*,-7%,0,19%
Cc1ccc(C(=O)N2CCC(CCC(=O)N3CCN(c4ccccn4)CC3)CC2)cc1,28µM*,-1%,22,77%
CC(=O)Nc1ccc(NC(=O)c2cc(-c3ccncc3)cn2Cc2ccccc2C)cc1,?,-18%,-10,30%
COc1cc(F)ccc1-c1ccnc2nc(C3CCCCC3)nn12,28µM*,-8%,-1,9%
CCC(C)NC(=O)Cc1csc2nc(C)c(-c3cc(C)n(-c4ccc(C)cc4)n3)c(=O)n12 (stereo not given),28µM*,5%,25,-14%
CC(C)CNc1ccc2nnc(-c3ccc(F)cn3)n2n1,32µM*,3%[87.6 µM],-7,-1%[87.6 µM]
Cc1cn2nc(C(=O)Nc3ccc(Cl)c(C)c3)cc2c(N2CCSCC2)n1,22µM*,8%,-4,55%
CCOCC(=O)N1CCC(O)(c2ccccc2)[C@H](N2CCCC2)C1 (stereo not given in full),10µM*,0%,17,16%
CCC[n+]1c(NCc2cc(Br)cc(Br)c2[O-])[nH]c2ccccc21,i,.,.,.
CCCCCCNC(=O)Cc1csc2nc(C)c(-c3cc(C)n(-c4cccc(C)c4)n3)c(=O)n12,?,-15%,0,-7%
Cc1cnc(CCNS(=O)(=O)c2cccc(F)c2)n1Cc1ccc(F)cc1,.,2%,1,9%
Cc1ccc(C#N)c(NCc2cccnc2Oc2cccc(C(F)(F)F)c2)n1,25µM*,-10%,-2,-17%
COc1ccccc1Nc1ccnc(N2CCN([S+](=O)([O-])c3ccc(C)cc3)CC2)n1,.,-17%,8,-7%
CN(C)C(=O)c1ccn2cncc2c1,35µM*,8%[87.6 µM],5,-18%[87.6 µM]
CC(=O)N1CCN(c2ccnc(-c3nnc(C)n3-c3ccccc3)c2)CC1,35µM*,10%[87.6 µM],6,33%[87.6 µM]
C=CCNC(=O)N[C@H]1C[C@H]2C(=O)Nc3ccc(/C=C/c4ccc(OC)cc4)cc3C(=O)N2C1,22µM*,4%,11,42%
Cc1ccc(NC(=O)C2CC(=O)N(c3n[nH]c4cccc(F)c34)C2)cc1 (stereo not given),20µM*,6%,-8,2%
CCOC(=O)CCCOc1cccn2c(=O)c(-c3cc(C)n(-c4ccc(Cl)cc4)n3)c(C)nc12,25µM*,-10%,-4,-20%
O=C(COc1ccccc1)N1CCN(C(=O)c2nnn3c2COC(c2ccc(Cl)cc2)C3)CC1 (stereo not given),i,-14%,-6,-5%
COc1cccc(CNC(=O)C2=C(c3ccccc3)c3cc(Cl)ccc3S(=O)(=O)N2C)c1,i,.,.,.
CCN(CC)c1cc(CCC(=O)NCCN(C)C2CCCCC2)ccn1,28µM*,-26%,-7,?
Cc1ccc(C2c3c(oc4ccccc4c3=O)C(=O)N2c2nnc(C)s2)cc1 (stereo not given),i,-9%,17,-1%
COC1CCN(C(=O)Cc2c[nH]c3ncc(-c4ccccc4)cc23)CC1,40µM*,-11%[87.6 µM],-11,-22%[87.6 µM]
COCCCNC(=O)N[C@@H]1CN(c2ncccn2)C[C@H]1CN(C)C,32µM*,-2%,26,-26%
O=C(O)C1CNCCN(C(=O)c2nc3ccc(F)cc3[nH]2)C1 (stereo not given),i,9%,-2,-4%
SMILES,KDM5B inh,HEK293 viab,IP6K1 inhibitor,SNCA expr inhib
O=C(NCC1Cn2cccc2CN1Cc1ccccc1)c1ccsc1 (stereo not given),25µM*,-5%,-2,7%
C1=C(c2nc(-c3cncnc3)cc3c2ccn3Cc2cccnc2)CCOC1,?,-5%[87.6 µM],0,9%[87.6 µM]
Cc1nn2c(c1-c1cccnc1N1CCOCC1)N(Cc1ccc3c(c1)CCO3)CCC2,25µM*,-2%[87.6 µM],9,3%[87.6 µM]
Cc1ncsc1CCNC(=O)c1ccc2nc(-c3ccccc3)cn2c1,25µM*,-1%,10,118%
Cc1cccc(N(C)c2ccc3cc(S(=O)(=O)N4CCCC4)ccc3n2)c1,?,6%,18,-7%
CN1c2cc(C(=O)N3CCN(c4cccc(Cl)c4)CC3)ccc2C(=O)N2CCCC21 (stereo not given),?,10%[12.5 µM],-5,-25%
O=C(COc1ccc(Cl)cc1)NCCc1csc(-c2ccncc2)n1,i,.,.,.
N#Cc1cccc(C(=O)OCc2ccccn2)c1,i,.,.,.
COCCNc1ncccc1-c1noc([C@@H]2CCCN2CC(C)(C)C)n1,35µM*,-11%[87.6 µM],23,-13%[87.6 µM]
COc1ccc(C2(C(=O)N[C@H]3COC[C@H]3Cc3cc(C)no3)CCCC2)cc1,i,-1%,1,10%
COCCNC(=O)c1cn2cc(-c3cccc(OC)c3)sc2n1,.,7%[87.6 µM],5,133%[87.6 µM]
Cn1c(CNC(=O)c2cc[nH]c2C2CCCNC2)nc2ccccc21 (stereo not given),32µM*,4%[12.5 µM],1,47%
O=C(NC1CCN(Cc2ccc(-c3ccsc3)cc2)C1)c1ccccc1 (stereo not given),.,?,-15,-14%[87.6 µM]
O=C(NCCc1ccc(Cl)cc1)C1CCN(c2nccc(Nc3ccccc3Cl)n2)CC1,.,-18%,-2,-7%
Cc1noc2c(Nc3ccc(C(N)=O)cc3)cc(-c3ccc(F)cc3)nc12,16µM*,-17%[87.6 µM],7,-25%[87.6 µM]
O=C(c1ccncc1)N1CCCN(c2ccnc3ccnn23)CC1,.,0%[87.6 µM],-24,13%[87.6 µM]
CCCc1cc(=O)n2[nH]c(NC(=O)C(C)(C)C)nc2n1,i,.,.,.
O=C(NCc1ccc(F)c(F)c1)c1ccc2nnc(-c3cccc(C(F)(F)F)c3)n2c1,.,-27%,-1,-27%
C[S+](=O)([O-])Nc1cccc(-c2cc3c(ccn3Cc3cccnc3)c(C3=CCOCC3)n2)c1,?,8%,-10,4%
COc1nc2nc(CC3CC3)n(C)c2cc1-c1ccncc1,?,-1%[87.6 µM],2,68%[87.6 µM]
O=C(NCCC1CCCCC1)C1CCCN1C(=O)c1cccc(-c2ccccn2)c1 (stereo not given),.,-19%,-6,-7%
O=C(OCc1ccccc1)N1CCC2(CC1)C(=NC1CCCCC1)NC(=O)N2c1cccnc1,28µM*,-11%,2,0%
CCNc1ncc(C(=O)N2CCCC(Nc3ccc(OC)cc3)C2)cn1 (stereo not given),i,11%,6,5%
Cn1cc(CC(=O)N2CCC(NC(=O)C3CC3)CC2)c2ccccc21,i,.,.,.
O=C(CCNc1c(-c2ccccc2)nc2cnccn12)N1CCCC1,28µM*,?,-7,-3%
CC[S+](=O)([O-])N1CCC2(CC1)[C@H](C(=O)Nc1ccccc1)[C@@H](OC(N)=O)C(=O)N2C,.,.,2,.
COc1cccc(-c2ccc(CN3CCCC(c4nc5ccc(C)cc5c(=O)[nH]4)C3)cc2)c1 (stereo not given),35µM*!,-21%,-1,?
CCC(=O)Nc1ccc(-c2c(-c3cc(OC)cc(OC)c3)nn(-c3ccc(C)cc3)c2OC(C)=O)cc1,28µM*,-5%,1,-7%

# Screens deposited in PubChem by National Center for Advancing Translational Sciences (NCATS).
